In ChEMBL document CHEMBL3988442, “University of Dundee, Small-Polar-MMV Screening Library” (2021):

Legend:
[1] = biological target: T1, Aspartate--tRNA(Asp/Asn) ligase (Mycobacterium tuberculosis (strain ATCC 25618 / H37Rv)) (UniProt P9WFW3); assay: Assay for Asp RNA synthetase-1 from Mycobacterium tuberculosis; assay type: functional; set-up: scale not given: direction of the effect not stated beside the values; conditions: 30 µM; note: in the data most compounds retested in dose-response had high values
T1 sequence (whole entry): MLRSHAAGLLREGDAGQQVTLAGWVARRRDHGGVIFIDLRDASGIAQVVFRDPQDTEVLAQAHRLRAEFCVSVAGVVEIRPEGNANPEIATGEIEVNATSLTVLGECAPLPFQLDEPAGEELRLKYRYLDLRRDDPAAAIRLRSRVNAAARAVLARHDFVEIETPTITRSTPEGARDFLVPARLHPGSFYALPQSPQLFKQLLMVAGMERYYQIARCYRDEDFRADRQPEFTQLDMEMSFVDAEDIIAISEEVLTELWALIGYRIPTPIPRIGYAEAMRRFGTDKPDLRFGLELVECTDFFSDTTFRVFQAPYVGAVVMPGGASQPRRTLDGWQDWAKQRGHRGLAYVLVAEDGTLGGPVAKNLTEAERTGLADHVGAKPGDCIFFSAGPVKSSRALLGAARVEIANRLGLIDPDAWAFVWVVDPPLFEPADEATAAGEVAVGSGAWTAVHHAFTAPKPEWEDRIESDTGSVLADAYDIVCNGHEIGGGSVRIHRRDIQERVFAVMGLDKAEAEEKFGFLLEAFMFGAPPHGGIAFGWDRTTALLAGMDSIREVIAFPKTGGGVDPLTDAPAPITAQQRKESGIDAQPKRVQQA

[2] = biological target: Shiga toxin 2 (Escherichia coli O157:H7) (UniProt P09385+P09386); assay: E. coli 0.157:H7 Shiga Toxin SOP - stx2 screening assay; assay type: functional; set-up: scale not given: direction of the effect not stated beside the values; conditions: 30 µM

| SMILES | Percent Effect [1] [%] | Percent Effect [2] [%] |
| --- | --- | --- |
| O=C(c1cccnc1)N1C[C@@H]2CC[C@H](C1)N(Cc1cc(F)ccc1F)C2 | 5.92 | 1.2 |
| Cc1noc([C@H]2C[C@H]3OCC[C@H]3N(Cc3ccc4c(c3)OCO4)C2)n1 | 2.03 | -3.36 |
| CC(C)N(Cc1nc2c(cnn2C)c(=O)[nH]1)c1ccccc1 | -2.77 | 3.48 |
| CCc1nc(CN2CCCC(NCc3ncc(C(C)(C)C)o3)C2)no1 (stereo not drawn) | 5.85 | 2.13 |
| CC(=O)N1CCC(Oc2ccc(C#N)cn2)CC1 | -4.74 | -70.8 |
| Cc1noc([C@H]2COC[C@H]3CN(C(=O)Cc4ccc(F)cc4)C[C@H]32)n1 | -3.45 | 23.4 |
| c1cnc2c(c1)cc(C1CCOCC1)n2CCN1CCOCC1 | 3.26 | 4.5 |
| Cc1ccc(C(=O)NCCCN2CCOCC2)c(Cl)c1 | 0.357 | -18.1 |
| CC1N(CC2CC2)C(=O)COC12CCN(Cc1nccs1)CC2 (stereo not drawn) | -0.821 | -13.9 |
| CCCNC(=O)CNc1cc(C#N)ccc1OCC | -8.31 | -4.19 |
| O=C(CCc1nccs1)N1CCN(c2ncccn2)CC1 | -0.577 | 11.5 |
| COc1ccc(CN2CCCC3(CCN(c4ccsc4)C3=O)C2)cc1 (stereo not drawn) | 1.46 | -4.23 |
| Cc1ccc(NC(=O)NC(C)C(=O)N2CCS(=O)(=O)CC2)cc1 (stereo not drawn) | 1.19 | 12.8 |
| Cn1c(C2CC2)nc2c1CCN(CC(=O)Nc1nncs1)C2 | 7.07 | -9.76 |
| COc1cccc(CN2CCCC2c2c(C)nn(C)c2C)c1 (stereo not drawn) | 2.17 | -4.12 |
| CNCC(=O)N1CCCC(c2cccc(Nc3nc(C)cc(C)n3)n2)C1 (stereo not drawn) | 3.29 | -1.86 |
| O=C(c1ccoc1)N1CC[C@H]2OCC[C@@]2(COc2ncccc2F)C1 | -0.296 | 3.1 |
| Cc1noc(NC(=O)c2ccc(OC(F)(F)F)cc2)n1 | 3.01 | 62.3 |
| COCCNC(=O)[C@H]1C[C@@H]2CCN(Cc3ccoc3)C[C@H]2O1 | 3.35 | -3.8 |
| CC1(C)CC(N2Cc3nc(N4CCOCC4)ncc3C2=O)CC(C)(C)N1 | -4.82 | -59.4 |
| CCO[C@@H]1CCN(C(=O)c2cscn2)[C@@H]1Cc1cnn(C)c1 | -2.13 | 1.75 |
| Cc1cn(-c2ccccc2)nc1NS(=O)(=O)c1cccc(C(=O)O)c1 | 2.62 | -5.83 |
| Cc1ncc2c(n1)CN(Cc1noc(C3CC3)n1)CC2 | 0.182 | -46.9 |
| Cc1cnn(CC2CCCN2Cc2nc3ccccc3n2C)c1 (stereo not drawn) | 3.43 | -9.07 |
| Cc1cc(CN(C)C(=O)C2CCS(=O)(=O)C2)no1 (stereo not drawn) | -3.37 | -1.66 |

| SMILES | Percent Effect [1] [%] | Percent Effect [2] [%] |
| --- | --- | --- |
| Cc1cc(CN2CCN(CCOc3cccc(C#N)c3)CC2)no1 | 2.73 | 20.5 |
| Cc1ccc(S(=O)(=O)N2C[C@H]3C[C@H](NC(=O)c4ccn(C)n4)[C@H]3C2)cc1 | 1.35 | -2.81 |
| Cc1cccc(CN2C(=O)CC[C@@H]3[C@H]2CCN3CC2CCOCC2)n1 | -1.51 | -5.24 |
| Cc1cccc(Cn2c3c(ccc2=O)CCN(Cc2ccoc2)CC3)n1 | 2.51 | 2.55 |
| COc1ncccc1C(=O)Nc1nc2c(s1)CN(S(=O)(=O)C1CC1)CC2 | -4.8 | -20 |
| COc1ccc(CNC(=O)C2(C#N)CCCC2)cc1 | 2.12 | 8.48 |
| CC(C)C(NC(=O)NCCNc1ccccn1)c1cccs1 (stereo not drawn) | 7.74 | 3.04 |
| CN(C(=O)Cc1c[nH]c2ccccc12)C1CCN(c2ccccn2)CC1 | -1.54 | 5.44 |
| COc1c(CNCCNC(=O)c2ccco2)c(C)nn1C | -2.68 | 14.7 |
| COc1ccnc(N2CCN(C(=O)NCc3ccc(C)s3)CC2)n1 | -2.05 | 31.8 |
| Cc1cccc(NC(=O)N2CCCn3cnc(CN4CCCC4)c3C2)c1 | -3.25 | -16.8 |
| CNc1cc2c(nn1)CCN(C(=O)c1cccc3c1OCO3)C2 | -7.31 | 1.76 |
| Cc1ccc(-c2nc(CN3CCC(C(=O)N(C)C)CC3)cs2)o1 | 4.21 | -24.2 |
| O=C(NCCc1cccs1)[C@H]1CO[C@H]2CCNC[C@H]2C1 | 2.09 | 2.12 |
| OCC1CCCN1c1cc(N2CCC(OC3CCCC3)CC2)ncn1 (stereo not drawn) | -1.79 | 7.55 |
| Cc1cc(NS(=O)(=O)c2ccccc2F)ccc1-n1cccc1C(=O)O | 6.98 | 0.354 |
| Cc1nnc2n1CCN(CCS(=O)(=O)c1ccccc1)C2 | -4.37 | -6.96 |
| Cn1ncc(C(=O)N2CCCC(n3cccn3)C2)c1C1CC1 (stereo not drawn) | 3.87 | -7.05 |
| O=C1COC2(CCN(Cc3cccs3)CC2)CN1c1ccccc1 | -2.62 | -22 |
| O=C1CC(c2cccc(O)c2)c2c(c(C(=O)O)cn2-c2ccccc2)N1 (stereo not drawn) | 22.9 | -12.9 |
| COCCN1CCC(NCc2ccc(C#N)cc2)C1 (stereo not drawn) | -2.03 | -49.3 |
| Cc1cc(C(=O)N2CCCC(n3ccnc3C)C2)c(C)s1 (stereo not drawn) | -4.25 | -6.7 |
| COCC1CC2(CCN(C(=O)c3occc3C)CC2)CO1 (stereo not drawn) | 2.64 | -0.429 |
| Cc1cc(C)c2nc(CN3CCOC(CCO)C3)cc(O)c2c1 (stereo not drawn) | -0.725 | -15.7 |
| CCCc1cc(C(=O)N2CCCC(n3ccnc3C)C2)[nH]n1 (stereo not drawn) | -3 | -5.55 |

| SMILES | Percent Effect [1] [%] | Percent Effect [2] [%] |
| --- | --- | --- |
| Cc1nn(C)c(N(C)C)c1CNCc1cccnc1 | -1.51 | -13 |
| CN(C)S(=O)(=O)N1C[C@@H](Oc2ccccn2)[C@H]2OCCC[C@H]21 | 2.06 | -15.9 |
| O=C(c1n[nH]c2ccccc12)N1CCCC1c1noc(C2CC2)n1 (stereo not drawn) | -5.34 | 9.03 |
| O=C(Cc1ccsc1)N1CCCC(c2n[nH]c3nccnc23)C1 (stereo not drawn) | -5.85 | 6.36 |
| Cc1ccc(CC(=O)N2Cc3nccn3CC(CN(C)C)C2)cc1 (stereo not drawn) | 1.66 | 5.05 |
| CC(C)(C)c1nnc(CN2CCCC(c3cc(C(N)=O)[nH]n3)C2)o1 (stereo not drawn) | -0.781 | 19.9 |
| O=C1CC2(CCN(S(=O)(=O)c3cccs3)C2)CN1c1ccccc1 (stereo not drawn) | 3.64 | 7.29 |
| O=C(NCc1cncc2c1CCN(Cc1cccs1)C2)C1CC1 | 7.52 | -27.9 |
| O=C(c1ccc(O)c(Cl)c1)N1CCC(c2n[nH]c(C3CC3)n2)CC1 | -0.597 | 0.843 |
| c1cnn(CC2CN(Cc3ccc(-n4ccnc4)cc3)CCO2)c1 (stereo not drawn) | -1.11 | -7.92 |
| CNC(=O)c1cnc(/C=C/c2ccc(OC)c(O)c2)s1 | 1.65 | -56.5 |
| CCc1nnc2n1CCN(C(=O)c1ccc3nc(C)c(C)nc3c1)C2 | -2.42 | 7.1 |
| CC1=N[C@@]2(CC[C@@H]3CN(S(=O)(=O)CC(C)C)C[C@@H]32)C(=O)N1CC(C)C | -0.749 | 9.05 |
| CC(=O)c1cccc(NC(=O)Cn2cc(I)cn2)c1 | 6.41 | -55.6 |
| Cc1nc(CN2CCCC2c2ccsc2)nc2ccccc12 (stereo not drawn) | -2.75 | -26.3 |
| N#Cc1ccc(CNCC(C(=O)N2CCOCC2)c2ccccc2)cc1 (stereo not drawn) | 24.2 | -26 |
| Cc1ncsc1C(=O)NC1CCN(CC(=O)N(C)C(C)(C)C#N)CC1 | -2.42 | 25.4 |
| COc1ccc(C2=CCN(C(=O)CN(C)CC(N)=O)CC2)cc1 | -2.46 | -18.1 |
| COCCN1CCCC(c2nc3c([nH]2)CC(C)(C)CNC3=O)C1 (stereo not drawn) | 2.91 | 0.913 |
| CCOCC1CN(S(C)(=O)=O)Cc2cnn(CC3CCOCC3)c21 (stereo not drawn) | 5.17 | -7.39 |
| COc1ccc(CN2C[C@@H]3CCCO[C@@H]3[C@H](NS(C)(=O)=O)C2)cc1 | 5.42 | -24 |
| Cc1nc(C2(O)CCCNCC2)sc1CCOc1ccc(Cl)cc1 (stereo not drawn) | -4 | -45.5 |
| Cc1noc(C(C)C)c1C(=O)N1CCOCC1CC(=O)c1ccco1 (stereo not drawn) | 2.61 | -4.27 |
| Cc1ccc(-c2cc(C(=O)NC(C)C(=O)N3CCCCC3)on2)cc1 (stereo not drawn) | 2.34 | -5.52 |
| CC(C)c1nc(CCNC(=O)NCc2ccnc(N(C)C)c2)cs1 | -0.713 | -13.1 |

| SMILES | Percent Effect [1] [%] | Percent Effect [2] [%] |
| --- | --- | --- |
| CN(C)c1ncc(-c2cc(C(=O)O)n(CC3CC3)c2)cn1 | 0.577 | 2.77 |
| Cc1nc(CN2CCOC(CNc3cccnn3)C2)cs1 (stereo not drawn) | -1.08 | -2.07 |
| Cc1oc(-c2nc(C#N)c(N(C)C)o2)cc1S(=O)(=O)N1CCCC1 | 0.145 | -18.1 |
| Cc1ccc(CN(CCCn2ccnc2)Cc2c[nH]cn2)s1 | -4.18 | -13.7 |
| CC(Cn1cccn1)NCc1nc(-c2cccc(Cl)c2)no1 (stereo not drawn) | -3.34 | 22.5 |
| CCc1noc(C)c1C(=O)N1CCCC1Cn1nc(C)cc1C (stereo not drawn) | 0.674 | 27.6 |
| Cc1cccc(NC2CCN(C(=O)Nc3cc(F)cc(F)c3)CC2)n1 | -4.31 | -78.9 |
| Cc1noc(C)c1CNC(=O)N1CCC(C(O)c2ccccc2)CC1 (stereo not drawn) | -2.1 | -19.9 |
| CCOCCCC(=O)NCc1cn2cc(Br)ccc2n1 | 0.599 | -66 |
| O=C(CN1CCC(c2cccc(F)c2)C1)NCC(F)(F)F (stereo not drawn) | -6.79 | 2.95 |
| CCOCC(=O)N1C[C@@H]2COC[C@H](c3nc(C)no3)[C@@H]2C1 | 2.15 | -13.8 |
| Cn1cc(CN2CCn3c(CNC(=O)c4cccn4C)cnc3C2)cn1 | 12.8 | -22.6 |
| CC(C)NC(=O)N1C[C@H]2C[C@H](C(=O)NCc3ccccc3)[C@@H](C1)O2 | 2.3 | 1.68 |
| NC(=O)C1CCN(CCc2ccc(NC(=O)C3CCC3)cc2)CC1 | 3.99 | -2.25 |
| COc1nccc(N2CCN(Cc3ccc(C)cc3)C(=O)C2)c1C#N | 3.98 | -64.8 |
| Cc1ccsc1-c1nnc(C2CCN(Cc3ccc(F)cc3)CC2)o1 | -1.86 | -123 |
| CC(=O)N1CCC2(CCN(C(=O)c3ccc(Cl)c(C(F)(F)F)c3)CC2)C1 | 4.41 | 11.4 |
| Clc1ccc(OCCN2CCN(CCn3cncn3)CC2)cc1 | -1.39 | -23.5 |
| COCCn1ccc2cc(NC(C)=O)ccc21 | -5.18 | -9.31 |
| CC(=O)NCCNC(=O)c1sc(-c2ccc(Cl)s2)nc1C | 7.28 | 8.5 |
| O=C(NCCNc1ncccn1)Nc1cc(C(F)(F)F)c[nH]c1=O | -1.25 | 3.13 |
| Cn1cc(CC2CCN(C(=O)NCCc3cccc(O)c3)C2)cn1 (stereo not drawn) | -5.03 | -12.2 |
| CS(=O)(=O)Cc1cccc(C(=O)NCC2Cc3ccccc3O2)c1 (stereo not drawn) | 8.39 | -0.655 |
| Cc1nsc(C(=O)N2CCc3ccccc3C2)n1 | -2.11 | -13.9 |
